Results from PubChem BioAssay (EPA / NIEHS).
Several values for one entry are separate records, joined by “and”; a condition that tells them apart may be missing. Equal values may be shown once. Results filed as inconclusive are left out. Activity calls are given as the source filed them. Rule for the calls: active = hit-call score of the fitted dose curve at least 0.9, where 1 is the maximum; inconclusive = response in the unintended direction; inactive = score below 0.9.

Experiment: CCTE_Simmons_CellTiterGLO_HEK293T: Viability Assessment in CCTE's Assays for Thyroperoxidase (TPO) Inhibition, Simmons Lab (AID 2283665);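 for AC50: cells exposed to compound for 24 h before readout; actives reduce ATP signal below DMSO vehicle meaning cytotoxicity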
Procedure: CCTE_Simmons_CellTiterGLO_HEK293T is a cell-based, single-readout assay that uses HEK293T, a human kidney cell line, with measurements taken at 24 hours after chemical dosing in a 384-well plate.CCTE_Simmons_CellTiterGLO_HEK293T is the assay component measured from the CCTE_Simmons_CellTiterGLO_HEK293T assay. It is designed to make measurements of ATP content, a form of viability reporter, as detected with bioluminescence signals by Luciferase-coupled ATP quantitation technology. This is a secondary cytotoxicity assay to CCTE_Simmons_AUR_TPO to estimate a cellular tolerance limit.Data from the assay component CCTE_Simmons_CellTiterGLO_HEK293T was analyzed at the endpoint, CCTE_Simmons_CellTiterGLO_HEK293T, in the positive analysis fitting direction relative to DMSO as the negative control and baseline of activity. Using a type of viability reporter, measures of ATP content for loss-of-signal activity can be used to understand the viability. This assay was run in parallel with aeid 1508 as a means of indicating the range of chemical cytotoxicity or reactivity. To generalize the intended target to other relatable targets, this assay endpoint is annotated to the cell cycle intended target family, where the subfamily is cytotoxicity.
Human HEK293T cells (GenHunter; Nashville, Tennessee) were seeded overnight in 384-well, solid white assay plates (Greiner, BioExpress) at a density of 10 000 cells per well in 65 ul Dulbecco's Modified Eagle Medium (Life Technologies; Carlsbad, California) supplemented with 1% fetal bovine serum (HyClone; Logan, Utah). Test compounds were administered using the HDRT as described earlier to achieve a 0.5% final DMSO concentration. Cells were then incubated at 37C for 24 hr in a humidified 5% CO2 incubator. Cell Titer Glo (Promega; Madison, WI) reagent (25 ul) was then added by the BioTek MicroFlo and microplates were incubated at room temperature in the dark for 20min. Plates were read on a plate reader (FLUOStar Optima) using an endpoint luminescence protocol (top read). Three biological replicates of technical singles were run for every chemical concentration tested. A titrated range of DCNQ served as a positive control on each plate of the cytotoxicity screening assay.Test chemicals were administered as a titrated series of 8 concentrations from 5 nM up to 87.5 uM [final] for 24 hours prior to single endpoint detection. Three biological replicates of technical singles were run for every chemical concentration tested. Dimethylsulfoxide [DMSO] was used as the vehicle control. Dichlone [DCNQ] was used as the positive control and was administered as a titrated series of 8 concentrations from 1 nM up to 100 uM [final].

| SMILES | AC50 | outcome |
| --- | --- | --- |
| CCc1cc(Cc2cc(CC)cc(C(C)(C)C)c2O)c(O)c(C(C)(C)C)c1 | 11.1 µM (active) |  |
| CCCCCCCCC=CCCCCCCCC1=NCCN1CCO | 14 µM (active) and 13.8 µM (active) |  |
| CCOC(=O)c1ccc(N)cc1 | 21.1 µM (active) |  |
| [O-]n1ccccc1=S.[O-]n1ccccc1=S.[Zn+2] | 2.57 µM (active) |  |
| COc1ccccc1N=Nc1c(S(=O)(=O)O)cc2cc(S(=O)(=O)O)cc(NC(C)=O)c2c1O | 12.2 µM (active) |  |
| C=C1CC[C@H](O)C/C1=C/C=C1\CCC[C@]2(C)[C@@H]([C@H](C)/C=C/[C@H](C)C(C)C)CC[C@@H]12 | 78.7 µM (active) |  |
| CCCCC(CC)COC(=O)c1ccc(O)cc1 (stereo not drawn) | 24.7 µM (active) |  |
| Nc1ccc2cc(S(=O)(=O)O)cc(O)c2c1N=Nc1ccccc1C(F)(F)F | 31.1 µM (active) |  |
| Cc1ccc(S(=O)(=O)Oc2ccc(N=Nc3ccc(-c4ccc(N=Nc5c(O)ccc6cc(S(=O)(=O)O)cc(S(=O)(=O)O)c56)c(C)c4)cc3C)cc2)cc1 | 18.3 µM (active) |  |
| O=C(Nc1ccc2c(O)c(N=Nc3ccc(N=Nc4ccc(S(=O)(=O)O)cc4)cc3)c(S(=O)(=O)O)cc2c1)c1ccccc1 | 14.4 µM (active) |  |
| O=C(O)c1ccc(O)cc1 |  | inactive |
| Oc1ccc2cc(SSc3ccc4cc(O)ccc4c3)ccc2c1 | 74.3 µM (active) |  |
| COc1ccc(N=Nc2cc(C)c(N=Nc3ccc(S(=O)(=O)O)cc3)cc2OC)cc1 | 77.9 µM (active) |  |
| CCOc1ccc(N=Nc2ccc(C=Cc3ccc(N=Nc4ccc(OCC)cc4)cc3S(=O)(=O)O)c(S(=O)(=O)O)c2)cc1 | 89.1 µM (active) |  |
| CN(C)c1cccc(O)c1 |  | inactive |
| O=C(O)CCCCCCCCC(=O)O |  | inactive |
| CCCCCCCCc1ccc(S(=O)(=O)O)cc1 | 83.5 µM (active) |  |
| O=c1c(O)c(-c2ccc(O)cc2)oc2cc(O)cc(O)c12 |  | inactive |
| CCc1cc(C(C)(C)C)c(O)c(C(C)(C)C)c1 | 24.3 µM (active) |  |
| CCCCCCCCCCCCCCN(CCO)CCO | 21.4 µM (active) |  |
| CCCCCC(C=O)=Cc1ccccc1 | 88.1 µM (active) |  |
| Cc1cc(S(=O)(=O)O)ccc1N=Nc1c(O)ccc2ccccc12 | 24 µM (active) |  |
| CS(=O)(=O)OCCCCOS(C)(=O)=O |  | inactive |
